Test in all cases: growth inhibition (% activity, log2 RLU normalised to DMSO / staurosporine); higher = more growth inhibition
What all share (conditions): 33 µM

Test [1] relates to DIPGX29 (H3.3 K27M diffuse intrinsic pontine glioma line). A digest of the protocol: (§1)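 In triplicate, pHGG cell lines and H9-derived neural stem cells were treated for 7 days at 37 °C, 5% CO2 with approved drugs at a single final concentration of about 33 μM, added by pin tool. CellTiter-Glo luminescence, after log2 transformation, was normalised on each plate to % activity between solvent and positive control wells. Growth inhibition is reported as the median across replicates.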

In test [2] the test system is DIPGX37 (H3.3 K27M diffuse intrinsic pontine glioma line). A digest of the protocol: as §1
Test [3] concerns DIPGX7 (H3.3 K27M diffuse intrinsic pontine glioma line). The method, boiled down: as §1
Test [4] deals with DIPGX9 (diffuse intrinsic pontine glioma line). A digest of the protocol:
as §1

The subject of test [5] is HGGX39 (paediatric high-grade glioma line). A digest of the protocol:
as §1

Test [6] deals with HGGX6 (H3.3 G34R paediatric high-grade glioma line). The method, boiled down: as §1
For test [7], the system named is HNSC. The method, boiled down: as §1
Test [8] deals with SUDIPGIV (diffuse intrinsic pontine glioma line)
The method, boiled down:
as §1

For test [9], the system named is SUDIPGVI (diffuse intrinsic pontine glioma line)
A digest of the protocol:
as §1

Test [10] concerns SUDIPGXIII (diffuse intrinsic pontine glioma line)
A digest of the protocol:
as §1

The results in this text go back to the supplement of paper PMC8253809.

For the molecule `C[C@@H](O[C@H]1OCCN(Cc2nn(P(=O)(O)O)c(=O)[nH]2)[C@H]1c1ccc(F)cc1)c1cc(C(F)(F)F)cc(C(F)(F)F)c1`, the growth inhibition in test [1] came to 6.53%; in test [2], 2.67%; in test [3] it was 3.46%; in test [4] it was 4.01%; in [5] it was 11.6%; in test [6], 5.75%. For the same molecule, the growth inhibition came out at 4.2% in [7], 16.2% in test [8], 3.61% in [9] and 11.4% in [10].

As to `CN1CCC(=C2c3ccccc3CC(=O)c3sccc32)CC1`, the growth inhibition in [1] is -0.432%; in [2], 0.985%; in test [3] it was -0.625%; in test [4], 0.0911%; in test [5], 0.272%; in test [6] it was 2.44%. The growth inhibition in test [7] was 1.53%; in [8], -1.24%; in [9], 0.438%; in [10], 0.861%.

As for `N=C(N)N/N=C/c1c(Cl)cccc1Cl`, the growth inhibition in test [1] was 1.41%; in test [2], 1.84%; in test [3] it was 1.08%; in test [4] it was 1.59%; in [5], 4.69%; in test [6] it was 2.81%. For the same molecule, the growth inhibition in test [7] was found to be 1.67%; in test [8] it was 7.04%; in test [9], 3.21%; in test [10] it was 1.52%.

Turning to `Cc1cccc(C)c1OCC(C)N` (stereo not given), the growth inhibition in [1] was -3.9%; in test [2], -0.481%; in test [3] it was -1.91%; in [4], -1.51%; in test [5] it was -0.858%; in [6], -1.81%. For the same molecule, the growth inhibition in test [7] was -4.52%; in [8], -0.767%; in test [9], -2.5%; in test [10], 0.823%.

`C=CC[C@@H]1/C=C(\C)C[C@H](C)C[C@H](OC)[C@H]2O[C@@](O)(C(=O)C(=O)N3CCCC[C@H]3C(=O)O[C@H](/C(C)=C/[C@@H]3CC[C@@H](O)[C@H](OC)C3)[C@H](C)[C@@H](O)CC1=O)[C@H](C)C[C@@H]2OC`: the growth inhibition is 1.19% in test [1]; -1.52% in [2]; 3.82% in test [3]; 4.63% in test [4]; 9.14% in [5]; 3.03% in [6]. Moreover, the growth inhibition is 6.43% in test [7], 4.72% in test [8], 5.58% in test [9] and 2.59% in test [10].

As to `O=C1c2c(O)ccc(O)c2C(=O)c2c(NCCNCCO)ccc(NCCNCCO)c21`, the growth inhibition in test [1] was 62.2%; in test [2], 58.9%; in test [3], 59.1%; in test [4] it was 55.9%; in test [5], 61.6%; in test [6] it was 59%. Moreover, the growth inhibition in test [7] was 62.7%; in test [8], 59.9%; in test [9], 35.8%; in [10], 39.8%.

As for `N[C@@H](Cc1cc(I)c(Oc2ccc(O)c(I)c2)c(I)c1)C(=O)O`, the growth inhibition in test [1] was 3.32%; in [2], 3.94%; in [3], 1.41%; in test [4], 2.64%; in [5] it was 5.93%; in test [6], -3.21%. In addition, the growth inhibition in test [7] came out at 13.2%; in test [8], 14.9%; in test [9], 10.1%; in test [10], 0.729%.

Regarding `CC(C)C(=O)Oc1ccc(CO)cc1[C@H](CCN(C(C)C)C(C)C)c1ccccc1`, the growth inhibition is 0.102% in [1]; -1.82% in [2]; 0.436% in test [3]; 0.893% in [4]; 1.59% in test [5]; -1.41% in test [6]. Besides, the growth inhibition in test [7] was 0.95%; in test [8], -0.518%; in test [9], 1.55%; in test [10], 0.403%.

Turning to `CCC1=C(C)CN(C(=O)NCCc2ccc(S(=O)(=O)NC(=O)N[C@H]3CC[C@H](C)CC3)cc2)C1=O`, the growth inhibition in test [1] is 1.44%; in test [2], 2.15%; in test [3], -0.131%; in test [4], 1.61%; in test [5], -0.27%; in test [6], 0.0487%. Moreover, the growth inhibition was 4.42% in test [7], -0.00514% in test [8], 1.62% in test [9] and 0.817% in test [10].

As for `COC(=O)N/N=C/c1c[n+]([O-])c2ccccc2[n+]1[O-]`, the growth inhibition in test [1] was determined as 2.48%; in test [2], 4.18%; in test [3], 1.83%; in test [4], 0.689%; in test [5], 2.31%; in test [6] it was 0.191%. Moreover, the growth inhibition in test [7] is 4.92%; in test [8], 3%; in test [9], 5.18%; in [10], -3.09%.
